Activity calls are given as the source filed them. The calls were made as follows: active = hit-call score of the fitted dose curve at least 0.9, where 1 is the maximum; inactive = score below 0.9.

Assay [1] in a line: ATG_CRE_CIS: Attagene CIS-FACTORIAL HepG2 Assay for human cAMP Responsive Element (CRE) binding protein 3 (AID 2282926). The settings on record: HepG2 CRE cis-reporter, Attagene multiplexed mRNA; actives raise or lower the signal. A digest of the protocol:
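Transfected HepG2 were treated for 24 hours, then RNA was extracted and reporter cDNA amplified with sequence-specific primers. Labelled fragments were separated by capillary electrophoresis, and the CRE signal was fitted bidirectionally with DMSO as baseline.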

Assay [2] deals with CCAAT/enhancer-binding protein beta (Homo sapiens) (UniProt P17676). The assay is described as follows: ATG_C_EBP_CIS: Attagene CIS-FACTORIAL HepG2 Assay for human CCAAT/Enhancer Binding Protein (C/EBP) beta (AID 2282927). The settings on record: HepG2 Attagene cis-factorial transcription factor reporter; actives raise or lower the signal. A digest of the protocol: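 RT-PCR/capillary electrophoresis fluorescence of reporter mRNA, 24 h post-dose, in HepG2 cells carrying transfected cis-promoter reporter units. Bidirectional curve fitting against DMSO baseline captures gain or loss of signal.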

A short description of assay [3]: ATG_CMV_CIS: Attagene CIS-FACTORIAL HepG2 Assay for human CMV (Internal Marker) (AID 2282928).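 Also: endpoint acts as a background internal control marker rather than a target.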 The settings on record: HepG2 CMV promoter reporter, transcription factor profiling; actives raise or lower the signal. A digest of the protocol:
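CMV internal-marker background readout in transiently transfected HepG2 cells bearing cis-regulated reporter units. Reporter mRNA is measured 24 h after dosing by RT-PCR and capillary electrophoresis, with bidirectional fitting against DMSO.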

A short description of assay [4]: ATG_DR4_LXR_CIS: Attagene CIS-FACTORIAL HepG2 Assay for human Liver X Receptor (LXR), DR4 submotif (AID 2282929). The settings on record: HepG2 Attagene DR4 cis-reporter, mRNA transcription; actives raise or lower the signal. A digest of the protocol: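 Transiently transfected HepG2 liver cells; cis-regulated reporters; 24 h dosing. RT-PCR plus CE read-out of reporter mRNA. DMSO baseline, bidirectional curve fitting.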

The target in assay [5] is Aryl hydrocarbon receptor (Homo sapiens) (UniProt P35869). Description: ATG_Ahr_CIS: Attagene CIS-FACTORIAL HepG2 Assay for human Aryl Hydrocarbon Receptor (Ahr) (AID 2282930). The settings on record: HepG2 AhR cis-factorial reporter transcription; actives raise or lower the signal. A digest of the protocol: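 HepG2 cells transiently transfected with cis-element-driven multiplexed reporter transcription units; endogenous transcription factor activity measured as reporter mRNA 24 h after dosing. RT-PCR, 6-FAM labelling, HpaI digestion, capillary electrophoresis; bidirectional fitting versus DMSO baseline.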

A short description of assay [6]: ATG_AP_1_CIS: Attagene CIS-FACTORIAL HepG2 Assay for human Activator Protein 1 (AP-1) (AID 2282931). The settings on record: HepG2 Attagene cis-factorial AP-1 reporter mRNA; actives raise or lower the signal. The method, boiled down: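 We transfected HepG2 cells transiently with a set of cis-regulated reporter transcription units, dosed them for 24 h, and quantified reporter mRNA via RT-PCR and capillary electrophoresis, scoring gain or loss of signal relative to DMSO.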

Assay [7] in a line: ATG_AP_2_CIS: Attagene CIS-FACTORIAL HepG2 Assay for human Activator Protein 2 (AP-2) (AID 2282932). The settings on record: HepG2 AP-2 cis-reporter, Attagene transcription factor profiling; actives raise or lower the signal. The method, boiled down:
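HepG2 cells were transiently transfected with multiple cis-promoter reporter transcription units and dosed for 24 h. Reporter mRNA was measured by RT-PCR with capillary electrophoresis fluorescence; bidirectional fits relative to DMSO baseline.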

A short description of assay [8]: ATG_BRE_CIS: Attagene CIS-FACTORIAL HepG2 Assay for human Bone Morphogenetic Protein (BMP) Response Element (BRE) (AID 2282933). The settings on record: HepG2 BMP response element reporter, Attagene transcription factor profiling; actives raise or lower the signal. A digest of the protocol: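 HepG2 cells transiently transfected with multiplexed cis-element reporter units were dosed with chemical for 24 h. Reporter mRNA was measured by RT-PCR with fluorescent labelling, HpaI digestion and capillary electrophoresis; bidirectional fitting relative to DMSO.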

In assay [9] the target is Retinoic acid receptor alpha (Homo sapiens) (UniProt P10276). Description: ATG_DR5_RAR_CIS: Attagene CIS-FACTORIAL HepG2 Assay for human Retinoic Acid Receptor Alpha (RARE), DR5 submotif (AID 2282934). The settings on record: HepG2 Attagene cis-factorial RARE DR5 reporter, mRNA; actives raise or lower the signal. A digest of the protocol:
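HepG2 cells transiently transfected with multiplexed reporter units under cis (DR5 RARE) promoters, so endogenous transcription factor activity is measured. After 24 h compound exposure, reporter mRNA is quantified by RT-PCR with fluorescent labelling and capillary electrophoresis; bidirectional fitting versus DMSO.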

The target of assay [10] is Transcription factor E2F1 (Homo sapiens) (UniProt Q01094). The assay is described as follows: ATG_E2F_CIS: Attagene CIS-FACTORIAL HepG2 Assay for human E2F Transcription Factor 1 (AID 2282935). The settings on record: HepG2 Attagene cis-reporter, E2F reporter RNA transcripts; actives raise or lower the signal. A digest of the protocol:
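HepG2 cells transiently transfected with multiplexed cis-element reporter units, dosed for 24 h. Reporter mRNA measured by RT-PCR, 6-FAM primer-extension labeling, HpaI digestion and capillary electrophoresis; bidirectional fit versus DMSO baseline.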

Assay [11] is described as follows: ATG_E_Box_CIS: Attagene CIS-FACTORIAL HepG2 Assay for human Enhancer Box (E-box) (AID 2282936). The settings on record: HepG2 E-box cis-reporter transcription, actives raise or lower the signal. The method, boiled down: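 HepG2 cells transiently transfected with multiplexed cis-element reporter units sensing endogenous transcription factor activity; 24 h compound exposure. Reporter mRNA measured by RT-PCR, 6-FAM primer extension, HpaI digestion and capillary electrophoresis; bidirectional fit versus DMSO.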

Assay [12] in a line: ATG_EGR_CIS: Attagene CIS-FACTORIAL HepG2 Assay for human Early Growth Response 1 (EGR1) (AID 2282938). The settings on record: HepG2 Attagene CIS-FACTORIAL EGR reporter mRNA; actives raise or lower the signal. The method, boiled down:
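Multiplexed cis-reporter system in human hepatoma HepG2 cells, transiently transfected. Cells are dosed for 24 h; reporter transcripts are amplified, fluorescently tagged and sized by capillary electrophoresis, with DMSO as negative control.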

Assay [13] is described as follows: ATG_M_19_CIS: Attagene CIS-FACTORIAL HepG2 Assay for M19 Transcription Factor (Internal Marker) (AID 2282939). The settings on record: HepG2 Attagene CIS-FACTORIAL M19 internal marker reporter; actives raise or lower the signal. The method, boiled down:
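HepG2 cells transiently transfected with cis-regulated multiple reporter transcription units were dosed for 24 h; reporter mRNA was quantified by RT-PCR, 6-FAM primer-extension labelling, HpaI digestion and capillary electrophoresis, with bidirectional fitting against DMSO baseline.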

The nature of assay [14]: ATG_Ets_CIS: Attagene CIS-FACTORIAL HepG2 Assay for human Erythroblast Transformation Specific (ETS) (AID 2282941). The settings on record: HepG2 ETS cis-reporter transcription, actives raise or lower the signal. A digest of the protocol: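 HepG2 cells transfected with multiple cis-regulated reporter units measuring endogenous ETS-driven transcription, 24 h after dosing. Reporter mRNA quantified by RT-PCR with capillary electrophoresis; bidirectional fit relative to DMSO.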

Assay [15] has as its target Hepatocyte nuclear factor 3-beta (Homo sapiens) (UniProt Q9Y261). The assay is described as follows: ATG_FoxA2_CIS: Attagene CIS-FACTORIAL HepG2 Assay for human Forkhead box A2 (FOXA2) (AID 2282942). The settings on record: HepG2 cis-reporter transcription factor activity, 24 h; actives raise or lower the signal. The method, boiled down: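 Multiplexed cis-element reporter assay in transiently transfected HepG2. Twenty-four hours post-dosing, RNA was reverse-transcribed, amplified, FAM-labelled, HpaI-digested and separated by CE. Activity gain or loss relative to DMSO.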

Assay [16] in a line: ATG_FoxO_CIS: Attagene CIS-FACTORIAL HepG2 Assay for human Forkhead box O (FoxO) (AID 2282943). The settings on record: HepG2 Attagene cis-reporter, FoxO element, mRNA; actives raise or lower the signal. A digest of the protocol: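 HepG2 cells transiently transfected with cis-promoter-driven multiple reporter transcription units; 24 h after chemical dosing, reporter mRNA quantified by RT-PCR, fluorescent primer extension, HpaI digestion and capillary electrophoresis. Bidirectional fitting versus DMSO baseline.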

Assay [17] can be described thus: ATG_GATA_CIS: Attagene CIS-FACTORIAL HepG2 Assay for human GATA Binding Protein (AID 2282944). The settings on record: HepG2 GATA cis-element reporter, Attagene multiplex mRNA; actives raise or lower the signal. A digest of the protocol:
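HepG2 cells transiently transfected with multiplexed cis-element reporter units reflecting endogenous transcription factor activity; reporter mRNA measured after 24 h dosing by RT-PCR, 6-FAM labeling, HpaI digestion and capillary electrophoresis. Bidirectional fitting versus DMSO baseline.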

The nature of assay [18]: ATG_GLI_CIS: Attagene CIS-FACTORIAL HepG2 Assay for human Zinc Finger Protein GLI1 (AID 2282945). The settings on record: HepG2, Attagene cis-factorial reporter mRNA, GLI element; actives raise or lower the signal. A digest of the protocol:
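HepG2 cells transiently transfected with cis-promoter multiplexed reporter units report endogenous transcription factor activity. After 24 h chemical exposure, reporter mRNA was quantified by RT-PCR, 6-FAM labelling, HpaI digestion and capillary electrophoresis, with bidirectional fitting against DMSO.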

Assay [19] deals with Bile acid receptor (Homo sapiens) (UniProt Q96RI1). Description: ATG_IR1_CIS: Attagene CIS-FACTORIAL HepG2 Assay for human Nuclear Receptor Subfamily 1 Group H Member 4 (NR1H4), IR1 submotif (AID 2282946). The settings on record: IR1 reporter transcription, actives raise or lower the signal. The method, boiled down:
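Transient MRTU transfection, HepG2; 24 h dosing; RNA → RT-PCR → 6-FAM primer extension → HpaI digest → capillary electrophoresis fluorescence. Gain/loss of signal fitted relative to DMSO.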

A short description of assay [20]: ATG_M_61_CIS: Attagene CIS-FACTORIAL HepG2 Assay for M61 Transcription Factor (Internal Marker) (AID 2282937). The settings on record: HepG2 Attagene CIS-FACTORIAL M61 internal marker reporter; actives raise or lower the signal. The method, boiled down: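 Multiplexed reporter mRNA assay, HepG2 human hepatoma cells, 24 h treatment. Signal: FAM-labelled, HpaI-digested RT-PCR fragments by CE. Fit: bidirectional, baseline DMSO.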

Sequence of Hepatocyte nuclear factor 3-beta (Homo sapiens) (Q9Y261 whole entry, looked up): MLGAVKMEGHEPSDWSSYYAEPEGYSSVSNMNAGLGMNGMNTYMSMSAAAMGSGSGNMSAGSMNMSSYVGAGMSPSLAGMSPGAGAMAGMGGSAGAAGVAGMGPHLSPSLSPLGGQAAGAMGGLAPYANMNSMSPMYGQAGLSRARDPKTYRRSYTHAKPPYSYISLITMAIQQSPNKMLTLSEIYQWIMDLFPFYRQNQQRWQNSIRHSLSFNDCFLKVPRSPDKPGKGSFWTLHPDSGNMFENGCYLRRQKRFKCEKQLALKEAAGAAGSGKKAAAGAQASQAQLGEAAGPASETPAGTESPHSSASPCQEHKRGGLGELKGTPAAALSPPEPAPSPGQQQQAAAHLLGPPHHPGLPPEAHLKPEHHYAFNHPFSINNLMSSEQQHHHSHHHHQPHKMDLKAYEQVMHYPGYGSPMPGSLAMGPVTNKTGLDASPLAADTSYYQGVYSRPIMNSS
Sequence of Bile acid receptor (Homo sapiens) (Q96RI1 whole entry, looked up): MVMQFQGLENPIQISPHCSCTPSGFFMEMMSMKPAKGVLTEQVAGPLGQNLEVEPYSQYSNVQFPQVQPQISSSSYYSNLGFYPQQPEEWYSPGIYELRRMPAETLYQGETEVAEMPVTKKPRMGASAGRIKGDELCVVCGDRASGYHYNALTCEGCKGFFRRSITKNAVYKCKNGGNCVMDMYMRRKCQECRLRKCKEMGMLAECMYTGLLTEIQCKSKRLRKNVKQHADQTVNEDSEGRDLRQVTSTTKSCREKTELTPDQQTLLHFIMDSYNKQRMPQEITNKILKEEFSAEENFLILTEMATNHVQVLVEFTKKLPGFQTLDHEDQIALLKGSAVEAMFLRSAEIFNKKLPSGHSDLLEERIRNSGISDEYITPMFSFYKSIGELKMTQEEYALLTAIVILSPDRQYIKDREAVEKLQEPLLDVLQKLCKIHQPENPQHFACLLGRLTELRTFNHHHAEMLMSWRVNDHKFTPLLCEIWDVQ
Sequence of Retinoic acid receptor alpha (Homo sapiens) (P10276 whole entry, looked up): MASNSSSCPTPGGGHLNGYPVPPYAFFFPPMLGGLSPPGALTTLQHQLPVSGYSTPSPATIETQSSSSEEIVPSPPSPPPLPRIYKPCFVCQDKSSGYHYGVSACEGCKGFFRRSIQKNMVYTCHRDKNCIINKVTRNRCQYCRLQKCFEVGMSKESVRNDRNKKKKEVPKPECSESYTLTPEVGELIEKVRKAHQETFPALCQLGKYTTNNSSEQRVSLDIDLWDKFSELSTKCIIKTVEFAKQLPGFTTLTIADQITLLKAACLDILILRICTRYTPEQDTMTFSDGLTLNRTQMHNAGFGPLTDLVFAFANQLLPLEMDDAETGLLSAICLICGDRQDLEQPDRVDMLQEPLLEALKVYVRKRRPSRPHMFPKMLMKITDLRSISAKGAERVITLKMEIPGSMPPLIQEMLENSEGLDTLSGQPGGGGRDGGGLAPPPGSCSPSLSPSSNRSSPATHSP
Sequence of CCAAT/enhancer-binding protein beta (Homo sapiens) (P17676 whole entry, looked up): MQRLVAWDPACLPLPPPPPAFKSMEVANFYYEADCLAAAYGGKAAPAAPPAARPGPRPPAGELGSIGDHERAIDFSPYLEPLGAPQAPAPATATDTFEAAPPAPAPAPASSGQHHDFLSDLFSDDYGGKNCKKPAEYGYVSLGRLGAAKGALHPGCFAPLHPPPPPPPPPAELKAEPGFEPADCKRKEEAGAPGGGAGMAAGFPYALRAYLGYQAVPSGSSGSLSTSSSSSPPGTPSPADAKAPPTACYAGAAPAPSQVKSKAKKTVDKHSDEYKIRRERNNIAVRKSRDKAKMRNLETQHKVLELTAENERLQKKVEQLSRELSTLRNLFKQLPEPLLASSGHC
Sequence of Aryl hydrocarbon receptor (Homo sapiens) (P35869 whole entry, looked up): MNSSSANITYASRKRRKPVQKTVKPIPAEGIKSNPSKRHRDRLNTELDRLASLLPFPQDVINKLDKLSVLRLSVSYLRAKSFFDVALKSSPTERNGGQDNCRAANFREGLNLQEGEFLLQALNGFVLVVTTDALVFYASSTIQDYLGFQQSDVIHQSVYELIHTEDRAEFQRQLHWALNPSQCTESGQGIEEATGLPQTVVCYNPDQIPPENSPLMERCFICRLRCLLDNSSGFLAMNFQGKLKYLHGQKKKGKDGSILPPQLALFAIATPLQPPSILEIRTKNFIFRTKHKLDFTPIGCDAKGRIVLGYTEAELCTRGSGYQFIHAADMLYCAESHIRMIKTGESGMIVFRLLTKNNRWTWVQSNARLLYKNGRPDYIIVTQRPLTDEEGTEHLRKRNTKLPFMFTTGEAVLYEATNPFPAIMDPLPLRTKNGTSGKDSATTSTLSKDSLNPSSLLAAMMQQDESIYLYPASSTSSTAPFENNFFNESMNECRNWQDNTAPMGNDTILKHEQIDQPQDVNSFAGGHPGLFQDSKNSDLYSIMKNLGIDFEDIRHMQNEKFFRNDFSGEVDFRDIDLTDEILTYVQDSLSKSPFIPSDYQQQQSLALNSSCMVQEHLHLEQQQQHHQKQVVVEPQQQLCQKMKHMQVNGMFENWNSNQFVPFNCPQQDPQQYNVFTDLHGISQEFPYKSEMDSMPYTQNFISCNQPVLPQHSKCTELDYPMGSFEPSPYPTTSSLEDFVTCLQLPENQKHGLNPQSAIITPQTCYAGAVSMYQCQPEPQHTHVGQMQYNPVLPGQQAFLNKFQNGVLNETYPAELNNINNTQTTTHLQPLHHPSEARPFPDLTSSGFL
Sequence of Transcription factor E2F1 (Homo sapiens) (Q01094 whole entry, looked up): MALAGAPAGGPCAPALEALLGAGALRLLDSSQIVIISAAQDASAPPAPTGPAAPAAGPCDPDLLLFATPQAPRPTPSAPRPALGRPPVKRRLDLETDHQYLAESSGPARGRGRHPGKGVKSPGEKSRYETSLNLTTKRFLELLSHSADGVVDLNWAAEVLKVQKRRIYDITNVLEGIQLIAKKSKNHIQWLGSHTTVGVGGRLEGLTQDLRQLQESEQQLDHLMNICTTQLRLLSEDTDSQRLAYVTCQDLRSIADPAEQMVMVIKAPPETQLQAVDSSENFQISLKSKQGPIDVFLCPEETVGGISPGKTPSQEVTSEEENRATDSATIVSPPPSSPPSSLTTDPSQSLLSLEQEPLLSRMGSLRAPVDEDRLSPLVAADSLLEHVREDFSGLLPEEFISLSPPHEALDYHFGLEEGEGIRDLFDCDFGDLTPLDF

For `CC[N+](C)(CC)CC`, the call in assay [1], in assay [2], in assay [3], in [4], in assay [5] and in [6] was inactive. For the same compound, the compound was called inactive in assay [7], in assay [8], in assay [9], in assay [10], in assay [11] and in [12]. The outcome in [13], in [14], in assay [15], in [16], in assay [17] and in assay [18] was inactive. Besides, the outcome in assay [19] was inactive.

As for `C1CCOC1`, the compound was called inactive in assay [1], in assay [2], in [3], in assay [4], in assay [5] and in [6]. Moreover, the compound was called inactive in assay [7], in [8], in [9], in [10], in [20] and in assay [13]. Further, the outcome in assay [14], in [15], in assay [16], in [17], in assay [18] and in assay [19] was inactive.

Turning to `COc1ccccc1[N+](=O)[O-]`, the outcome in [1], in assay [2], in assay [3], in assay [4], in assay [5] and in [6] was inactive. In addition, the compound was classed as inactive in assay [7], in assay [8], in assay [9], in [10], in assay [20] and in [12]. Further, the compound was called inactive in assay [13], in [14], in assay [15], in assay [16], in assay [17] and in assay [18]. In assay [19], the result was inactive.

For `COC(=O)Nc1ccc(Cl)c(Cl)c1`, the compound was classed as inactive in assay [1], in [2], in [7], in [8], in [9] and in [11]. For the same compound, the compound was called inactive in assay [20], in assay [12], in assay [13], in assay [14], in [15] and in assay [16]. For the same compound, the result in assay [17], in assay [18] and in assay [19] was inactive. For the same compound, the AC50 in [3] is 24 µM (active); in [4], 26.2 µM (active); in assay [5], 55.7 µM (active); in [6] it was 172 µM (active).

The record behind these values is PubChem BioAssay (EPA / NIEHS).
